Values joined by “and” are separate entries in the source; they are usually repeats but may differ in a detail not shown here. Equal entries are not always repeated. Among all 5,500 compounds or so, about 2,000 (36%) were called active. Another 18% or so got no clear call; they are omitted. Cut-off read from the data, not from the text of the source: active = normalized growth mostly below about 0.91 (no sharp cut-off); inconclusive = no clear call, values can overlap the other calls; inactive = mostly above about 0.92. The list shows a part of the results.
Experiment: chemical genetic growth profiling, strain panel (AID 1159580);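 note: tested at 20 µM; growth read once vehicle control cultures reached saturation at 30 °C; 1 = growth at the plate median or of vehicle wells; lower values mean less growth of the strain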
Settings: S. cerevisiae deletion strains, growth OD

Measured: normalized growth

CCN(CC)CCNC(=O)c1cc(Cl)c(N)cc1OC
inactive: locus YAL013W, strain DEP1, stronger effect = lower value 1.01 | locus YAL021C, strain ccr4, stronger effect = lower value 0.992 | locus YAL026C, strain drs2, stronger effect = lower value 0.998 | locus YAL030W, strain snc1, stronger effect = lower value 0.974 | locus YAL040C, strain CLN3, stronger effect = lower value 0.981 | locus YBL061C, strain skt5, stronger effect = lower value 0.976 | locus YBR009C, strain hhf1, stronger effect = lower value 0.987 | locus YBR021W, strain FUR4, stronger effect = lower value 1.02 | locus YBR023C, strain chs3, stronger effect = lower value 0.984 | locus YBR171W, strain sec66, stronger effect = lower value 0.979 | locus YBR229C, strain ROT2, stronger effect = lower value 1.01 | locus YBR231C, strain swc5, stronger effect = lower value 0.996 | locus YBR279W, strain paf1, stronger effect = lower value 0.992 | locus YCL011C, strain gbp2, stronger effect = lower value 0.94 | locus YCL016C, strain dcc1, stronger effect = lower value 0.948 | locus YCL029C, strain bik1, stronger effect = lower value 0.993 | locus YCL061C, strain MRC1 (second series), stronger effect = lower value 1.01 | locus YCL061C, strain MRC1, stronger effect = lower value 0.988 | locus YCL069W, strain vba3, stronger effect = lower value 0.985 | locus YCR088W, strain abp1, stronger effect = lower value 0.991 | locus YDL005C, strain med2, stronger effect = lower value 0.986 | locus YDL035C, strain GPR1, stronger effect = lower value 1.01 | locus YDL040C, strain nat1, stronger effect = lower value 0.988 | locus YDL074C, strain BRE1, stronger effect = lower value 1.02 | locus YDL101C, strain DUN1, stronger effect = lower value 1 | locus YDL134C, strain PPH21, stronger effect = lower value 1.01 | locus YDL185W, strain tfp1, stronger effect = lower value 0.996 | locus YDL192W, strain arf1, stronger effect = lower value 1.01 | locus YDR001C, strain nth1, stronger effect = lower value 0.968 | locus YDR069C, strain doa4, stronger effect = lower value 0.962 | locus YDR101C, strain arx1, stronger effect = lower value 0.985 | locus YDR137W, strain rgp1, stronger effect = lower value 0.967 | locus YDR150W, strain NUM1, stronger effect = lower value 1.02 and 1.01 | locus YDR159W, strain sac3, stronger effect = lower value 1.01 | locus YDR162C, strain NBP2, stronger effect = lower value 1.01 | locus YDR195W, strain ref2 0.974 | locus YDR297W, strain sur2, stronger effect = lower value 0.984 | locus YDR318W, strain mcm21, stronger effect = lower value 0.996 | locus YDR334W, strain swr1, stronger effect = lower value 0.93 | locus YDR335W, strain msn5, stronger effect = lower value 0.976 | locus YDR363W, strain ESC2, stronger effect = lower value 1.02 | locus YDR388W, stronger effect = lower value 0.995 | locus YDR392W, strain spt3, stronger effect = lower value 0.975 | locus YDR502C, strain sam2, stronger effect = lower value 0.988 | locus YEL003W, strain gim4, stronger effect = lower value 0.994 | locus YEL037C, strain rad23, stronger effect = lower value 0.976 | locus YEL061C, strain CIN8 (second series), stronger effect = lower value 0.978 | locus YEL061C, strain CIN8, stronger effect = lower value 1.01 | locus YER002W, strain NOP16, stronger effect = lower value 0.994 | locus YER015W, strain faa2, stronger effect = lower value 0.979 | locus YER016W, strain bim1, stronger effect = lower value 0.994 | locus YER110C, stronger effect = lower value 0.994 | locus YER111C, strain swi4, stronger effect = lower value 0.988 | locus YER155C, strain BEM2 (second series), stronger effect = lower value 1.03 | locus YER155C, strain BEM2, stronger effect = lower value 0.999 | locus YER167W, strain BCK2, stronger effect = lower value 1.01 | locus YFR010W, strain ubp6, stronger effect = lower value 0.969 | locus YGL078C, strain dbp3, stronger effect = lower value 0.997 | locus YGL086W, strain mad1, stronger effect = lower value 0.993 | locus YGL167C, strain pmr1, stronger effect = lower value 0.972 | locus YGL173C, strain kem1, stronger effect = lower value 0.98 | locus YGL227W, strain vid30, stronger effect = lower value 0.977 | locus YGL240W, strain doc1, stronger effect = lower value 1.01 | locus YGL248W, strain PDE1, stronger effect = lower value 1.01 | locus YGL253W, strain hxk2, stronger effect = lower value 0.981 | locus YGR078C, strain PAC10, stronger effect = lower value 1.02 | locus YGR135W, strain pre9, stronger effect = lower value 0.998 | locus YGR229C, strain SMI1, stronger effect = lower value 1.01 and 1.02 | locus YGR252W, strain gcn5, stronger effect = lower value 0.958 | locus YHR013C, strain ard1, stronger effect = lower value 0.955 | locus YHR027C, strain rpn1, stronger effect = lower value 0.963 | locus YHR030C, strain SLT2, stronger effect = lower value 1.01 and 1.07 | locus YHR079C, strain IRE1 (second series), stronger effect = lower value 0.994 | locus YHR079C, strain IRE1, stronger effect = lower value 1.07 | locus YHR094C, strain hxt1, stronger effect = lower value 0.992 | locus YHR129C, strain ARP1, stronger effect = lower value 1 | locus YHR142W, strain chs7, stronger effect = lower value 0.939 | locus YHR200W, strain rpn10, stronger effect = lower value 0.994 | locus YIL066C, strain RNR3, stronger effect = lower value 1.02 | locus YIL073C, strain SPO22, stronger effect = lower value 1.02 | locus YIL125W, strain kgd1, stronger effect = lower value 0.993 | locus YIR030C, strain dcg1, stronger effect = lower value 1 | locus YJL092W, strain hpr5, stronger effect = lower value 0.978 | locus YJL095W, strain BCK1 (second series), stronger effect = lower value 0.978 | locus YJL095W, strain BCK1, stronger effect = lower value 1 and 1.04 | locus YJL115W, strain asf1, stronger effect = lower value 0.953 | locus YJL129C, strain trk1, stronger effect = lower value 0.997 | locus YJL134W, strain LCB3, stronger effect = lower value 1.01 | locus YJL154C, strain vps35, stronger effect = lower value 0.971 | locus YJL164C, strain tpk1, stronger effect = lower value 1.01 | locus YJL166W, strain qcr8, stronger effect = lower value 0.956 | locus YJL168C, strain set2, stronger effect = lower value 0.992 | locus YJL187C, strain SWE1 (second series), stronger effect = lower value 1.02 | locus YJL187C, strain SWE1, stronger effect = lower value 0.989 | locus YJR043C, strain POL32, stronger effect = lower value 0.996 | locus YJR066W, strain TOR1, stronger effect = lower value 1
